From the supplement of paper PMC4840960 come the findings set out here.

Test [1] relates to E18 rat cortical neuron-glia co-culture. Kind of test: fiber score / MBP score (myelination specific beyond OL differentiation) (ratio); higher = more myelination-specific MBP alignment. To be noted: treatment time: 8 days (DIV5-DIV13). In short, it runs like this: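 Library compounds were applied at 1 or 5 µM in myelination medium, DIV5 to DIV13, to primary E18 rat cortical co-cultures grown at 20,000 cells/well in 96-well plates. After 4 % paraformaldehyde fixation and MBP/Olig2/DAPI immunostaining, four 10X fields per well in duplicate wells were scored. Each value is continuous MBP fiber length per Olig2+ nucleus divided by thresholded MBP area × intensity per Olig2+ nucleus.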

The test system is the same in test [2]. The test can be described thus: myelination (MBP fiber length per Olig2+ nucleus), % of 1 µM DAPT response (DMSO = 0) (% of DAPT); higher = more myelination, active = 50 or more. The settings on record: treatment time: 8 days (DIV5-DIV13). Summed up:
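Library compounds at 1 or 5 µM in myelination medium were applied from DIV5 to DIV13 to papain-dissociated E18 rat cortical co-cultures seeded at 20,000 cells/well on poly-d-lysine/laminin 96-well plates. Fixed cells (4 % paraformaldehyde) were immunostained for MBP and Olig2 with DAPI, and four 10X fields were analysed in each duplicate well. Continuous straight MBP fiber length per Olig2+ nucleus was set to 0 for 0.1 % DMSO and to 100 for a 1 µM positive control.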

Structures can show the parent of a compound that is named as a salt. ± gives the standard deviation of the averaged measurements.

As to `C[C@H]1C[C@H]2[C@@H]3CCC4=CC(=O)C=C[C@]4(C)[C@@]3(Cl)[C@@H](O)C[C@]2(C)[C@@]1(O)C(=O)CO` [Beclomethasone], the “fiber score / MBP score” value came to 0.828 ± 0.36 in test [1] (1 µM) and 0.822 ± 0.021 in test [1] (5 µM). The myelination in test [2] (1 µM) was -2.48 (inactive); in test [2] (5 µM), -7.92 (inactive).

Take `CCC(C)n1ncn(-c2ccc(N3CCN(c4ccc(OCC5COC(Cn6cncn6)(c6ccc(Cl)cc6Cl)O5)cc4)CC3)cc2)c1=O` (stereo not drawn) [Itraconazole]: the “fiber score / MBP score” value was determined as 1.21 in test [1] (1 µM) and 0.918 in test [1] (5 µM). Also, the values for the myelination in test [2] (1 µM) and in test [2] (5 µM) were 8.72 (inactive) and -72.2 (inactive), respectively.

Take `C[C@]12C=CC(=O)C=C1CC[C@@H]1[C@@H]2C(=O)C[C@@]2(C)[C@H]1CC[C@]2(O)C(=O)CO` [Prednisone]: the figures for the “fiber score / MBP score” value in test [1] (1 µM) and in test [1] (5 µM) were 0.839 and 0.736, respectively. In addition, the myelination was -13.2 (inactive) in test [2] (1 µM) and -10.1 (inactive) in test [2] (5 µM).

For the compound `CC(=O)NCCCCCCNC(C)=O` [Hexamethylene bisacetamide], the “fiber score / MBP score” value was determined as 0.663 in test [1] (1 µM) and 0.981 in test [1] (5 µM). Also, the myelination is -0.00866 (inactive) in test [2] (1 µM) and -2.54 (inactive) in test [2] (5 µM).

For the compound `O=C(CCNNC(=O)c1ccncc1)NCc1ccccc1` [Nialamide], the “fiber score / MBP score” value in test [1] (1 µM) was found to be 0.859; in test [1] (5 µM) it was 0.524. The values for the myelination in test [2] (1 µM) and in test [2] (5 µM) were -5.76 (inactive) and -19 (inactive), respectively.

`CN1CCC(=C2c3ccccc3CC(=O)c3sccc32)CC1` [Ketotifen]: the “fiber score / MBP score” value in test [1] (1 µM) was 1.03; in test [1] (5 µM), 0.58. For the same compound, the figures for the myelination in test [2] (1 µM) and in test [2] (5 µM) were -0.199 (inactive) and -13.6 (inactive), respectively.

Turning to `Nc1cc(N2CCCCC2)nc(N)[n+]1[O-]` [Minoxidil], the “fiber score / MBP score” value came to 0.696 in test [1] (1 µM) and 0.658 in test [1] (5 µM). For the same compound, the results for the myelination in test [2] (1 µM) and in test [2] (5 µM) were -26.1 (inactive) and -24.5 (inactive), respectively.

As for `CCN1CCC[C@H]1CNC(=O)c1c(O)c(Cl)cc(Cl)c1OC` [Raclopride], the results for the “fiber score / MBP score” value in test [1] (1 µM) and in test [1] (5 µM) were 1.05 and 0.709, respectively. Further, the myelination in test [2] (1 µM) is 18.4 (inactive); in test [2] (5 µM), -30.6 (inactive).

As for `OCc1cccnc1` [Nicotinyl Alcohol], the “fiber score / MBP score” value in test [1] (1 µM) stood at 0.641; in test [1] (5 µM) it was 0.687. In addition, the myelination in test [2] (1 µM) was -10.3 (inactive); in test [2] (5 µM), -10.1 (inactive).

For `CC1(C)C[C@@H]1C(=O)N/C(=C\CCCCSC[C@H](N)C(=O)O)C(=O)O` [Cilastatin], the “fiber score / MBP score” value in test [1] (1 µM) stood at 0.833; in test [1] (5 µM), 0.756. Besides, the myelination in test [2] (1 µM) is -11.5 (inactive); in test [2] (5 µM), -15.2 (inactive).

Turning to `CC(C(=O)O)c1ccc(-c2ccccc2)c(F)c1` (stereo not drawn) [Flurbiprofen], the entries for the “fiber score / MBP score” value in test [1] (1 µM) and in test [1] (5 µM) were 0.667 ± 0.24 and 0.793 ± 0.03, respectively. Besides, the figures for the myelination in test [2] (1 µM) and in test [2] (5 µM) were -16.8 (inactive) and -13.6 (inactive), respectively.

Take `Cc1ccc(NC(=O)c2ccc(CN3CCN(C)CC3)cc2)cc1Nc1nccc(-c2cccnc2)n1` [Imatinib mesylate]: the “fiber score / MBP score” value was found to be 0.424 in test [1] (1 µM) and 0.773 in test [1] (5 µM). Also, the results for the myelination in test [2] (1 µM) and in test [2] (5 µM) were -5.16 (inactive) and 37.1 (inactive), respectively.

Take `CCCCC(=O)O[C@H]1CC[C@H]2[C@@H]3CCc4cc(O)ccc4[C@H]3CC[C@]12C` [Estradiol valerate]: the “fiber score / MBP score” value in test [1] (1 µM) worked out at 1.07; in test [1] (5 µM), 1.04. In addition, the values for the myelination in test [2] (1 µM) and in test [2] (5 µM) were 1.8 (inactive) and 11.9 (inactive), respectively.

Consider `COc1ccccc1OCCNCC(O)COc1cccc2[nH]c3ccccc3c12` (stereo not drawn) [Carvedilol], for which the entries for the “fiber score / MBP score” value in test [1] (1 µM) and in test [1] (5 µM) were 0.762 and 0.794, respectively. Further, the myelination was -38.4 (inactive) in test [2] (1 µM) and -16.8 (inactive) in test [2] (5 µM).

Consider `Cc1cnc(C(=O)NCCc2ccc(S(=O)(=O)NC(=O)NC3CCCCC3)cc2)cn1` [Glipizide], for which the “fiber score / MBP score” value in test [1] (1 µM) was found to be 1.13; in test [1] (5 µM), 0.658. Moreover, the values for the myelination in test [2] (1 µM) and in test [2] (5 µM) were 2.75 (inactive) and -12.8 (inactive), respectively.

`C=CC[C@@H]1/C=C(\C)C[C@H](C)C[C@H](OC)[C@H]2O[C@@](O)(C(=O)C(=O)N3CCCC[C@H]3C(=O)O[C@H](/C(C)=C/[C@@H]3CC[C@@H](O)[C@H](OC)C3)[C@H](C)[C@@H](O)CC1=O)[C@H](C)C[C@@H]2OC` [Tacrolimus]: the “fiber score / MBP score” value in test [1] (1 µM) was 0.687; in test [1] (5 µM), 0.587. The myelination is -24.6 (inactive) in test [2] (1 µM) and -22.8 (inactive) in test [2] (5 µM).

Consider `CC[C@H](C)C(=O)O[C@H]1C[C@@H](C)C=C2C=C[C@H](C)[C@H](CC[C@@H]3C[C@@H](O)CC(=O)O3)[C@H]21` [Lovastatin], for which the “fiber score / MBP score” value was found to be 2.07 in test [1] (1 µM) and 6.02 in test [1] (5 µM). The myelination in test [2] (1 µM) was -6.08 (inactive); in test [2] (5 µM), 1.23 (inactive).

As to `O=C(O)CCNC(=O)c1ccc(/N=N/c2ccc(O)c(C(=O)O)c2)cc1` [Balsalazide], the entries for the “fiber score / MBP score” value in test [1] (1 µM) and in test [1] (5 µM) were 0.862 and 0.833, respectively. Also, the myelination is -5.47 (inactive) in test [2] (1 µM) and -9.22 (inactive) in test [2] (5 µM).

In the case of `CCOC(=O)[C@@]1(CCCCCCOc2ccc(Cl)cc2)CO1` [Etomoxir], the “fiber score / MBP score” value in test [1] (1 µM) is 0.693; in test [1] (5 µM), 0.645. The figures for the myelination in test [2] (1 µM) and in test [2] (5 µM) were -31 (inactive) and -26.2 (inactive), respectively.

As to `Nc1nc(N)nc(-c2cc(Cl)ccc2Cl)n1` [Irsogladine], the “fiber score / MBP score” value in test [1] (1 µM) was determined as 0.913; in test [1] (5 µM), 0.877. In addition, the myelination in test [2] (1 µM) is -14.2 (inactive); in test [2] (5 µM), -20.9 (inactive).

`C[C@]12C[C@H](O)[C@H]3[C@@H](CCC4=CC(=O)CC[C@@]43C)[C@@H]1CC[C@@H]2C(=O)CO` [Corticosterone]: the figures for the “fiber score / MBP score” value in test [1] (1 µM) and in test [1] (5 µM) were 0.706 and 0.702, respectively. The figures for the myelination in test [2] (1 µM) and in test [2] (5 µM) were -7.15 (inactive) and -4.49 (inactive), respectively.

Take `CCN1CCN(c2cc3c(cc2F)c(=O)c(C(=O)O)cn3C2CC2)CC1` [Enrofloxacin]: the “fiber score / MBP score” value amounted to 0.94 in test [1] (1 µM) and 0.516 in test [1] (5 µM). For the same compound, the myelination in test [2] (1 µM) was -5.04 (inactive); in test [2] (5 µM), -19.3 (inactive).
